Measurements reported in ChEMBL document CHEMBL3988442, “University of Dundee, Small-Polar-MMV Screening Library” (2021).
The campaign covered roughly 53,000 compounds. About 900 (1.7%) showed an effect of 50% or more. The full list was thinned out, with strong results kept by preference.

tested on: Mycobacterium tuberculosis; test: Cornell - Phenotypic assay to identify agents that inhibit growth of Mycobacterium tuberculosis; type: functional; parameters: scale not given: direction of the effect not stated beside the values; settings: 10 mM as filed; unlikely as a test dose

Row | SMILES | Percent Effect [%]
1 | Cc1cc(NCc2ccc(CO)cc2)n2nc(C)cc2n1 | -38.88
2 | COC(=O)CNC(=O)C1CCN(S(C)(=O)=O)CC1 | -1.242
3 | COc1ccccc1C1CCN(C(=O)CN2C(=O)OC(C)(C)C2=O)CC1 | 53.49
4 | CC(CCc1ccco1)NC(=O)Nc1cc(C(F)(F)F)c[nH]c1=O (stereo not given) | 102.9
5 | CC(C)N1CCOC(c2ccnc(N(C)C)n2)C1 (stereo not given) | 50.07
6 | CCOc1ccccc1N1CCN(C(=O)NCc2cc[nH]n2)CC1 | -20.55
7 | O=C(O)CN1CCOCC(Cc2ccc(Cl)cc2)C1 (stereo not given) | -49.54
8 | Cc1ncccc1C(=O)Nc1cccc(C[S+](C)[O-])c1C (stereo not given) | 11.87
9 | C[S+]([O-])c1nncn1CC(=O)c1ccc(Cl)c(Cl)c1 (stereo not given) | 51.67
10 | OCCNc1nc(NCCc2ccccc2)nc2nccnc12 | 11.82
11 | CC1(c2ccccc2)CCCN(Cc2cncn2C2CC2)C1 (stereo not given) | -6.001
12 | O=c1c2ccccc2nc2n1C(CSc1ccc(Br)cc1)CN2 (stereo not given) | 19.98
13 | NC(=O)C1CN(C(=O)Nc2ccccc2SC2CCCC2)CCO1 (stereo not given) | 18.89
14 | Cc1cccc(NC(=O)NC2CCC3(C2)OCCO3)c1Cl (stereo not given) | 24.64
15 | CS(=O)(=O)c1ccc(-c2ccccc2C(=O)O)cc1 | -4.334
16 | CCc1noc(CN(Cc2ccc3c(c2)OCO3)C2CCCC2)n1 | 1.573
17 | CC(C)c1noc(CCC(=O)Nc2cc(F)ccc2F)n1 | -35.92
18 | Cn1ccnc1-c1ccc(NCCC2COc3ccccc3O2)nn1 (stereo not given) | 46.99
19 | COc1cccc(CNC(=O)Cn2ccc3c(C)nn(C)c3c2=O)c1 | 4.678
20 | O=C(NC1CCCCC1)c1ccc(Oc2ccc3nncn3n2)cc1 | -7.341
21 | Cc1cnc(C(=O)N2CCCC3(CCN(c4cnn(C)c4)C3=O)C2)cn1 (stereo not given) | -8.899
22 | CC(C)NC(=O)N1CCN(Cc2ccccn2)CC2(CC(=O)N(C)C2)C1.O=C(O)C(F)(F)F.O=C(O)C(F)(F)F (stereo not given) | -0.1639
23 | CC(C)COC(=O)N1CC(=O)N(Cc2ccc(Cl)cc2)CC(O)C1 (stereo not given) | -5.11
24 | Br.CCOc1ccc(N(CC(=O)c2ccccc2)C2=NCCCCC2)cc1 | 104.2
25 | Cc1noc(C)c1CNC(=O)N1CCCC(C)CC1 (stereo not given) | 12.27
26 | CN(c1ccc(CNc2ccc(Cl)cn2)cc1)S(C)(=O)=O | 21.91
27 | CCNc1cc2c(nn1)CCN(C(=O)C1Cc3ccccc3S1)C2 (stereo not given) | 12.56
28 | CCOC(=O)c1cc(C(C)(O)CCC=C(C)C)on1 (stereo not given) | 106.6
29 | COc1ccccc1CCNS(=O)(=O)N1CCOCC1 | -2.569
30 | CC(=O)N[C@@H]1CN(C2CCN(c3cccc(Cl)c3)CC2)C[C@H]1C(C)C | 62.82
